Assay results from ChEMBL document CHEMBL1961873, “Compounds: GSK PKIS; Assays: Nanosyn kinase panel” (2012).

Columns and labels:
[1] = molecular target: T1, Mitogen-activated protein kinase 12 (Homo sapiens) (UniProt P53778); conditions: at 1 µM;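 also: values are averaged p38gamma kinase inhibition readings, compounds tested at 1 µM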
T1 sequence (whole entry): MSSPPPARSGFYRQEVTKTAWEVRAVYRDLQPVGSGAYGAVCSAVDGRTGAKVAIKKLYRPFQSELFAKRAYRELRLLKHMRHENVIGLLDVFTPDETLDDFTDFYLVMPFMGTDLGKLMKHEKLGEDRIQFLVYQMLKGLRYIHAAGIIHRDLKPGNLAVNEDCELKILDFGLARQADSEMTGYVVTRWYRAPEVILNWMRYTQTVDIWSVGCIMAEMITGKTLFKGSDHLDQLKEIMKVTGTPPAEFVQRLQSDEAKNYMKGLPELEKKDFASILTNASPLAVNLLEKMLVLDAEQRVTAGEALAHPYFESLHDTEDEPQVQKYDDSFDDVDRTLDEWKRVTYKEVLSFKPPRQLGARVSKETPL

[2] = molecular target: SRSF protein kinase 1 (Homo sapiens) (UniProt Q96SB4); conditions: at 0.1 µM
SRSF protein kinase 1 (Homo sapiens), sequence (Q96SB4 whole entry, canonical isoform): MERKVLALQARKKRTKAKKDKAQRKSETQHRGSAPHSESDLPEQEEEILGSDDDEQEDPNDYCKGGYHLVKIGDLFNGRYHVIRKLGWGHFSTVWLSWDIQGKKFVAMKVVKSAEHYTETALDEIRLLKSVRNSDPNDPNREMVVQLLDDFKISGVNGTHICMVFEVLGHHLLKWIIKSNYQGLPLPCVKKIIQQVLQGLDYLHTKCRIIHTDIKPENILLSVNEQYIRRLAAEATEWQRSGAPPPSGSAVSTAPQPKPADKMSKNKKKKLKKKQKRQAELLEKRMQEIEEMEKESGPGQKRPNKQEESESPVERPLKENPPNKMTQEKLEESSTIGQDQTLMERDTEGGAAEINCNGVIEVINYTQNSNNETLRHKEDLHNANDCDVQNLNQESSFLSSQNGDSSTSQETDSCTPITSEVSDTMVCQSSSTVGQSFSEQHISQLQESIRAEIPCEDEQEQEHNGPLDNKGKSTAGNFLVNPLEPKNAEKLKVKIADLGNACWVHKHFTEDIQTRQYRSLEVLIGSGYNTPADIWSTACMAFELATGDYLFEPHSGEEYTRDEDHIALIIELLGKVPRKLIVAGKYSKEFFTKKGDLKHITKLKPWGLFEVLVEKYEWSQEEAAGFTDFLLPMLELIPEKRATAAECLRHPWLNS

[3] = molecular target: SRSF protein kinase 1 (Homo sapiens) (UniProt Q96SB4); conditions: at 1 µM
[4] = molecular target: Phosphatidylinositol 4,5-bisphosphate 3-kinase catalytic subunit alpha isoform (Homo sapiens) (UniProt P42336); conditions: at 0.1 µM
Phosphatidylinositol 4,5-bisphosphate 3-kinase catalytic subunit alpha isoform (Homo sapiens), sequence (P42336 whole entry, canonical isoform): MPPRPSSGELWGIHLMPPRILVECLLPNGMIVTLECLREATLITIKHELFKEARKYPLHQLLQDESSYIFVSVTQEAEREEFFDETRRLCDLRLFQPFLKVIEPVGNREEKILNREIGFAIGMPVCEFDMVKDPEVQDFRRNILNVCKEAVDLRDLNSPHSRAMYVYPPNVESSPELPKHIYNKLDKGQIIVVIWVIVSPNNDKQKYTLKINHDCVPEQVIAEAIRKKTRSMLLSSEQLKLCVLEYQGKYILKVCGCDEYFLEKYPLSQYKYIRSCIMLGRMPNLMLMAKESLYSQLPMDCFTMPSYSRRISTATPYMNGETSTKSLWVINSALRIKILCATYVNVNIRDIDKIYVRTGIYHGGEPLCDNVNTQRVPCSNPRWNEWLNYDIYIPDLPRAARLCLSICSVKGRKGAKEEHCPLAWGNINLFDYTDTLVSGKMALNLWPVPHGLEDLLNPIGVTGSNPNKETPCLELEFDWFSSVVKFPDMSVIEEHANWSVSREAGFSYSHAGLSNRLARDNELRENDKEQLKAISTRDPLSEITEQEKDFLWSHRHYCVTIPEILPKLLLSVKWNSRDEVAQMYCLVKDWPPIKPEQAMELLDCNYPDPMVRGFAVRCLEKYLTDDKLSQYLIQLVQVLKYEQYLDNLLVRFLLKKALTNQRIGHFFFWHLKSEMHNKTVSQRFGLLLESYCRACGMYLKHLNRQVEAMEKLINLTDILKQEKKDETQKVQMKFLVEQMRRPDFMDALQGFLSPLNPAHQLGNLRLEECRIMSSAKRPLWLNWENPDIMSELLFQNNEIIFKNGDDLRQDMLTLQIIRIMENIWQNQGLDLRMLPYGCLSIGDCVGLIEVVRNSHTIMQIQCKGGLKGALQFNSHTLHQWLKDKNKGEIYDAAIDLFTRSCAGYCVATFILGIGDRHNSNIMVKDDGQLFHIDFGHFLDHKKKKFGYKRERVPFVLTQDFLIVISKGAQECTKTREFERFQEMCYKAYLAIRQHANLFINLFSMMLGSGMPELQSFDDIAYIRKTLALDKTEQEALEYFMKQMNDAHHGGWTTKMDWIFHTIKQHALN

[5] = molecular target: Phosphatidylinositol 4,5-bisphosphate 3-kinase catalytic subunit alpha isoform (Homo sapiens) (UniProt P42336); conditions: at 1 µM
[6] = molecular target: T2, Phosphatidylinositol 4,5-bisphosphate 3-kinase catalytic subunit delta isoform (Homo sapiens) (UniProt O00329); conditions: at 0.1 µM
T2 sequence (whole entry): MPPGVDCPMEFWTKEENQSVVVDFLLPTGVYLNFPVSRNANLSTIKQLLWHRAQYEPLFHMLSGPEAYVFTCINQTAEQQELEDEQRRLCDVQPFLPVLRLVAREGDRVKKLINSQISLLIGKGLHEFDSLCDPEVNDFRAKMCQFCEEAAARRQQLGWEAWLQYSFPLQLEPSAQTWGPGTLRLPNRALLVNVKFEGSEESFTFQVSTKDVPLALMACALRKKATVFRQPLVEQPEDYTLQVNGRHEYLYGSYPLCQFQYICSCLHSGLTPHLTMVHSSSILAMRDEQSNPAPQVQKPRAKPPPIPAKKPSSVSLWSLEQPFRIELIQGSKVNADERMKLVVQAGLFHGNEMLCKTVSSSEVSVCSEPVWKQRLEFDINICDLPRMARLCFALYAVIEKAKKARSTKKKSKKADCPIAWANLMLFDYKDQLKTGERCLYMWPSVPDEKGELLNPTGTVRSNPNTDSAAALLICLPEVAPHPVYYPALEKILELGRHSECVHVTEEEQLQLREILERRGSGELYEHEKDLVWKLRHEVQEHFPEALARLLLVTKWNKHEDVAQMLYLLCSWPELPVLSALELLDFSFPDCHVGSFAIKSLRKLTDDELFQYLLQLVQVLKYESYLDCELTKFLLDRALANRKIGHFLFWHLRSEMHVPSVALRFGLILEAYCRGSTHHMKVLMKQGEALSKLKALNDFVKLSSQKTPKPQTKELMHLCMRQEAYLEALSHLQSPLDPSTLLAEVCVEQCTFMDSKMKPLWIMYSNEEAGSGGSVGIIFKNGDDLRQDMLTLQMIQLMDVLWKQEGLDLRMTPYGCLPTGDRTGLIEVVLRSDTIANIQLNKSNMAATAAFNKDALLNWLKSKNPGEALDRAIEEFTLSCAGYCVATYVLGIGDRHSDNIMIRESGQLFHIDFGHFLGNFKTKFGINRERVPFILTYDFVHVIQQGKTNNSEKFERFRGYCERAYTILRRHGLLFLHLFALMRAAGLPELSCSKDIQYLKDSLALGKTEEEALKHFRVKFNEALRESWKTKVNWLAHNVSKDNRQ

[7] = molecular target: T2, Phosphatidylinositol 4,5-bisphosphate 3-kinase catalytic subunit delta isoform (Homo sapiens); conditions: at 1 µM
[8] = molecular target: Phosphatidylinositol 4-kinase beta (Homo sapiens) (UniProt Q9UBF8); conditions: at 0.1 µM
Phosphatidylinositol 4-kinase beta (Homo sapiens), sequence (Q9UBF8 2-816 limits assumed): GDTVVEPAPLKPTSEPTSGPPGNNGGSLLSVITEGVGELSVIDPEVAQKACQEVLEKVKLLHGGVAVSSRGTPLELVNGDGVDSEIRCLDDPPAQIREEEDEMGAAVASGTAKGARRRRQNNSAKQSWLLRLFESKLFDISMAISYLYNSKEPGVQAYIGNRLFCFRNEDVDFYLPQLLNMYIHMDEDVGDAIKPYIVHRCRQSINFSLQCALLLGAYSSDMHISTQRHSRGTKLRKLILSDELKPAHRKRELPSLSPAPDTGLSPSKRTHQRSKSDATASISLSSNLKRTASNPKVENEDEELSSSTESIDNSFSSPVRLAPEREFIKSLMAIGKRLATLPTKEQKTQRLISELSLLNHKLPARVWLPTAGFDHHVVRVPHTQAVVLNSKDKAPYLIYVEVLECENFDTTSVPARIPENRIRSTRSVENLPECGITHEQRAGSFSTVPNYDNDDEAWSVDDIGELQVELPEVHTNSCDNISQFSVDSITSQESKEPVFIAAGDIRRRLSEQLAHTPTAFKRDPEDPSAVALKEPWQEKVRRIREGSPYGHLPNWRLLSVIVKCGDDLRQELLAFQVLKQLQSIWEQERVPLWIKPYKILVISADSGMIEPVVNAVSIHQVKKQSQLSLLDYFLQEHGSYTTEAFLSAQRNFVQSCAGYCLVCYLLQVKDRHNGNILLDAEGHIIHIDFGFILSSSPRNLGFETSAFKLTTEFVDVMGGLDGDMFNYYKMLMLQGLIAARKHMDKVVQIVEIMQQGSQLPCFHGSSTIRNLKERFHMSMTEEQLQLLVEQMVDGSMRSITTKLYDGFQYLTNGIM

[9] = molecular target: Phosphatidylinositol 4-kinase beta (Homo sapiens) (UniProt Q9UBF8); conditions: at 1 µM
[10] = molecular target: Sphingosine kinase 1 (Homo sapiens) (UniProt Q9NYA1); conditions: at 0.1 µM
Sphingosine kinase 1 (Homo sapiens), sequence (Q9NYA1 whole entry): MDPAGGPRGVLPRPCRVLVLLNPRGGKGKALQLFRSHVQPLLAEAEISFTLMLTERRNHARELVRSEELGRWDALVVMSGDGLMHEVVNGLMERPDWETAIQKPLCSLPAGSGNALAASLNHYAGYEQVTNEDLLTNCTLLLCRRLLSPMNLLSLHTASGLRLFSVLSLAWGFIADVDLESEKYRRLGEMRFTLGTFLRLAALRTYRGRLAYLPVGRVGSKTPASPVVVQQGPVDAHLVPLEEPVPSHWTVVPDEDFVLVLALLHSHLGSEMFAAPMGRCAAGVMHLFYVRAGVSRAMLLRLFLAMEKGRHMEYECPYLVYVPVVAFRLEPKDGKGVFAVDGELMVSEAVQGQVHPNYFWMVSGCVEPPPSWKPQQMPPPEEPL

[11] = molecular target: Sphingosine kinase 1 (Homo sapiens) (UniProt Q9NYA1); conditions: at 1 µM
[12] = molecular target: T3, Sphingosine kinase 2 (Homo sapiens) (UniProt Q9NRA0); conditions: at 0.1 µM
T3 sequence (whole entry): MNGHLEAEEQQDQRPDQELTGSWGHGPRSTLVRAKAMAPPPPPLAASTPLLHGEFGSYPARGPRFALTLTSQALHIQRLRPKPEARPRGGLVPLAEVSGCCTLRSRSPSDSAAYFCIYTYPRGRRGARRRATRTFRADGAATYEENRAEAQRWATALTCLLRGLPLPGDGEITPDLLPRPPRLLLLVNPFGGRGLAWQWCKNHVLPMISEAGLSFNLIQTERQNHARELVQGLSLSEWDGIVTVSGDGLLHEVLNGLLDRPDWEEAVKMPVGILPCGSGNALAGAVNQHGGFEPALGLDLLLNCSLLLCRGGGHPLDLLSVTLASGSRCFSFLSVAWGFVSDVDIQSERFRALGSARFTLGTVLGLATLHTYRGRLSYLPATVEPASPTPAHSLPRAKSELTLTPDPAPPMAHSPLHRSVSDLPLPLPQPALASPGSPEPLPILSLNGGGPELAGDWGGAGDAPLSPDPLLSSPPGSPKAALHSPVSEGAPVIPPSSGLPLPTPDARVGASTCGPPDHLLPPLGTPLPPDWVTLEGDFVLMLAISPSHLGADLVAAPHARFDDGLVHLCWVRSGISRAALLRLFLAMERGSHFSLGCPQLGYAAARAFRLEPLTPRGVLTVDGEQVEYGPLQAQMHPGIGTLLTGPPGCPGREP

[13] = molecular target: T3, Sphingosine kinase 2 (Homo sapiens); conditions: at 1 µM
[14] = molecular target: Casein kinase II subunit alpha (Homo sapiens) (UniProt P68400); conditions: at 0.1 µM
Casein kinase II subunit alpha (Homo sapiens), sequence (P68400 whole entry, looked up): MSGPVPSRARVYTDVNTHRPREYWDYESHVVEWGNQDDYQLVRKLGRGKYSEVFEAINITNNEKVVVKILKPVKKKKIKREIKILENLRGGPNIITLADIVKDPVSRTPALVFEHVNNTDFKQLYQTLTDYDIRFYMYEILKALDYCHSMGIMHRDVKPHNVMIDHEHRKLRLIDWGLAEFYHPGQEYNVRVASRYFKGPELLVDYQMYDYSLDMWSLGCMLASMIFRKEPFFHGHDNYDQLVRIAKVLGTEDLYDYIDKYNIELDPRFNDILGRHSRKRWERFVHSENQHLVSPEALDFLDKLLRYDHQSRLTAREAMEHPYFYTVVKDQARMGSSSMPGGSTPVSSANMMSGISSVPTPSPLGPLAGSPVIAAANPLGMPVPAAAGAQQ

[15] = molecular target: Casein kinase II subunit alpha (Homo sapiens) (UniProt P68400); conditions: at 1 µM
[16] = molecular target: T4, Inhibitor of nuclear factor kappa-B kinase subunit alpha (Homo sapiens) (UniProt O15111); conditions: at 0.1 µM
T4 sequence (whole entry): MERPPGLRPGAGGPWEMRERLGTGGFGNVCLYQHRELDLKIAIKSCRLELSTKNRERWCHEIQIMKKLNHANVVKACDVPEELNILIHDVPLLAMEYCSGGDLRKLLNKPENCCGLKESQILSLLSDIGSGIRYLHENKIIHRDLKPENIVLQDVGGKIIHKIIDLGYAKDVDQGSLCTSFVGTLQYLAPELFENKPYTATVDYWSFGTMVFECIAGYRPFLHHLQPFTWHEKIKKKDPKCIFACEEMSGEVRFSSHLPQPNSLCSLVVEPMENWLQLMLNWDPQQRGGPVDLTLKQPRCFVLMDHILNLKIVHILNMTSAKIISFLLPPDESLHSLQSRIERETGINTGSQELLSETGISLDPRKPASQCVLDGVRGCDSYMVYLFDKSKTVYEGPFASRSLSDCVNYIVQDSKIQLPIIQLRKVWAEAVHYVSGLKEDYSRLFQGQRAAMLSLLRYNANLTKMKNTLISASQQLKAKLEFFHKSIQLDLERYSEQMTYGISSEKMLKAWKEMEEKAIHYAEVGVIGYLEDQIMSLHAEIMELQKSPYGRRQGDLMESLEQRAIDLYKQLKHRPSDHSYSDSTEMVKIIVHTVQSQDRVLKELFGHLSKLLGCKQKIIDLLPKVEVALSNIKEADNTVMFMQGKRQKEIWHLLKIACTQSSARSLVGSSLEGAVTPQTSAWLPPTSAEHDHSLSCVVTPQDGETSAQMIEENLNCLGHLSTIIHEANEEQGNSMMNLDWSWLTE

[17] = molecular target: T4, Inhibitor of nuclear factor kappa-B kinase subunit alpha (Homo sapiens); conditions: at 1 µM
[18] = molecular target: T5, Inhibitor of nuclear factor kappa-B kinase subunit beta (Homo sapiens) (UniProt O14920); conditions: at 0.1 µM
T5 sequence (whole entry): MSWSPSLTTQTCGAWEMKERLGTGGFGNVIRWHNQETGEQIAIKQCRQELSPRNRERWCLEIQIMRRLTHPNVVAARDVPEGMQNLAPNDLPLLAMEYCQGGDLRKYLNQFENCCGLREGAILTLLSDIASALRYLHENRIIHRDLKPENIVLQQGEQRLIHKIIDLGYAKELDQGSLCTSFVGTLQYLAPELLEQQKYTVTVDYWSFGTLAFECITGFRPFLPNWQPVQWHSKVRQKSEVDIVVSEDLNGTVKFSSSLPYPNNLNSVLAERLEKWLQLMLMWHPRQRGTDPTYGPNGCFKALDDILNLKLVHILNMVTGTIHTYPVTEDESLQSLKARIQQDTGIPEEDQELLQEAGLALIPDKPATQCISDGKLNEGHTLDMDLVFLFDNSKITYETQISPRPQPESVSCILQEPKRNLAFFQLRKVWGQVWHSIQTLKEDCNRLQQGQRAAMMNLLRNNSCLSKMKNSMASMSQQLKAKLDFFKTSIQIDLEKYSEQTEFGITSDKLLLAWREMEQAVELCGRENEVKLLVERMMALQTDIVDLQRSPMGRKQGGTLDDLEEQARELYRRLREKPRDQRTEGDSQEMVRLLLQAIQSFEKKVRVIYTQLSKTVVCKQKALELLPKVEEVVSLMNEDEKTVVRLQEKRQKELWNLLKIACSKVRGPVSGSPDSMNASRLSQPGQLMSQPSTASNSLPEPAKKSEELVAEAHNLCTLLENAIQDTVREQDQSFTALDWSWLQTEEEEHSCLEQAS

[19] = molecular target: T5, Inhibitor of nuclear factor kappa-B kinase subunit beta (Homo sapiens); conditions: at 1 µM
[20] = molecular target: T6, Inhibitor of nuclear factor kappa-B kinase subunit epsilon (Homo sapiens) (UniProt Q14164); conditions: at 0.1 µM;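 also: mean inhibition of IKKε reported, from the GSK PKIS dataset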
T6 sequence (whole entry): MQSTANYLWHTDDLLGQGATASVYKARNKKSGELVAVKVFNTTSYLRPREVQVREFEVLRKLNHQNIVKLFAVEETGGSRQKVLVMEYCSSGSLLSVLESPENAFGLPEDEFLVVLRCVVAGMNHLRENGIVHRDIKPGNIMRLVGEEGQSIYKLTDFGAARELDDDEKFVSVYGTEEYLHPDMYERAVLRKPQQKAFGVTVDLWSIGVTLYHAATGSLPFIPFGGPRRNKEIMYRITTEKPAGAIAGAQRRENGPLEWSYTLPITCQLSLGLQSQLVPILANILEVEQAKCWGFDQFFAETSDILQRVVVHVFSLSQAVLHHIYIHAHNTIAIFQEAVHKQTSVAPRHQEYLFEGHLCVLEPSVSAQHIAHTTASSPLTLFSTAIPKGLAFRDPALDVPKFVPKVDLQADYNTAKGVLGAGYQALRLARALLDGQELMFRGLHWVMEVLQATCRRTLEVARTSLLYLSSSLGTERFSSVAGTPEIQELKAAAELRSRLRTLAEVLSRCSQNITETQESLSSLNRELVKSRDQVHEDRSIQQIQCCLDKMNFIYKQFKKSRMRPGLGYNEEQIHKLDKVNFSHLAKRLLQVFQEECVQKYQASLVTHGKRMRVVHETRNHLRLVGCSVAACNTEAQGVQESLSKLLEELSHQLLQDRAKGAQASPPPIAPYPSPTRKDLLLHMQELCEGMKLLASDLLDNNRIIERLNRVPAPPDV

Compound | inhibition [1] [%] | inhibition [2] [%] | inhibition [3] [%] | inhibition [4] [%] | inhibition [5] [%] | inhibition [6] [%] | inhibition [7] [%] | inhibition [8] [%] | inhibition [9] [%] | inhibition [10] [%] | inhibition [11] [%] | inhibition [12] [%] | inhibition [13] [%] | inhibition [14] [%] | inhibition [15] [%] | inhibition [16] [%] | inhibition [17] [%] | inhibition [18] [%] | inhibition [19] [%] | inhibition [20] [%]
OCCCNc1nccc(-c2c(-c3ccc(F)cc3)nn3cc(C(F)(F)F)ccc23)n1 | 2.13 | -1.12 | -3.43 | 2.12 | 2.75 | 4.76 | 4.87 | 4.2 | -3.41 | -0.34 | -0.86 | 1.62 | -1.3 | 1.23 | 6.41 | -2.66 | 1.51 | 1.75 | -0.39 | 0.9
O=C(O[C@H]1CN[C@H](C#Cc2cc3ncnc(Nc4ccc(OCc5cccc(F)c5)c(Cl)c4)c3s2)C1)N1CCOCC1 | 3.47 | -2 | 0.44 | 4.94 | 26.9 | 3.37 | 15.8 | -0.81 | 1.44 | 0.99 | -2.17 | 0.46 | -2.18 | 4.85 | 11.5 | 6.35 | 6.72 | 8.43 | 11.1 | 8.36
CS(=O)(=O)CCNCc1ccoc1-c1ccc2ncnc(Nc3ccc(OCc4ccccc4)cc3)c2c1 | 0.43 | -0.09 | -1.85 | 1.09 | 2.87 | 0.63 | 4.62 | 9.16 | -0.68 | 0.65 | 5.32 | 1.37 | 1.07 | 2.14 | 1.94 | 1.95 | 8.23 | -1.24 | 0.42 | -0.44
